The record followed here is PubChem BioAssay (Tox21).

Molecules are shown by their SMILES. Records with an inconclusive call do not appear. Values without a mark were called inactive. The source made the active and inactive calls. The call rests on the fitted dose curve; in most records, active means well fitted activation curve with a large enough effect in the repeat runs; inconclusive means weak or mixed curves; inactive means no such curve, though single readings can be large or run the other way.
On the % scale 0 is the no-effect control and ±100 the full control effect.

The assay has as its target Nuclear receptor subfamily 1 group I member 2 (Homo sapiens) (UniProt O75469). The experiment in a line: CYP3A4 induction through human pregnane X receptor (PXR) by small molecules, qHTS assay (AID 1346984). Further: nearly all actives have a fitted effect of over 40% in size. Conditions: DPX-2 HepG2 PXR, CYP3A4-luciferin luminescence, 24 h; series mostly up to 46.1 µM; activation: at the top concentration. An excerpt:
National Center for Advancing Translational Sciences [NCATS]
NIH Chemical Genomics Center [NCGC]
U.S. Environmental Protection Agency [EPA]
National Institutes of Environmental Health Sciences [NIEHS]
National Toxicology Program [NTP]
The Pregnane X receptor (PXR), a ligand activated nuclear receptor plays a critical role in the regulation of genes involved in drug metabolism and transporters. Activation of PXR is responsible for unwanted adverse drug reactions. PXR binds xenobiotics and when compounds interact with PXR enhances the expression of CYP3A genes. Identifying the compounds with the potential for PXR activation and CYP3A4 induction can be of importance in improving the efficacy of drugs with less toxicity and avoiding drug-drug interactions.
DPX-2 (Puracyp, Inc.) cell lines, used for screening against human PXR activation has HepG2 cells co-transfected with a PXR response element and a luciferase construct containing CYP3A4 promoter. Increase in luciferase activity can be used to identify the compounds that cause the induction of CYP3A4.
DPX-2 cells were dispensed at 2,000 cells per well in 5uL of assay medium into white, solid-bottom 1536-well plates using a Multidrop Combi dispenser (Thermo Scientific). The assay plates were incubated at 37C for 5hr before transferring 23nL of test compounds dissolved in DMSO and positive control via Pintool station (Wako). The assay plates were incubated at 37C for 24hr. After 24hr compound treatment, 1uL of 3uM (final concentration) P450 substrate (P450-Glo CYP3A4 screening system with Luciferin-IPA, Promega) was added by a Flying Reagent Dispenser (FRD, Aurora Discovery). The assay plates were incubated for 3hr at 37C. Then 5ul One-Glo assay reagent (Promega) was added to each plate by an FRD and following 30 min incubation at room temperature, luciferase activity was quantified on a ViewLux plate reader (Perkin Elmer).
For orientation: Quantitative high-throughput screening tests each substance at several concentrations.
Regarding `CCCCCC(N)=O`, the “activation” value was -3.14%.
Still for that read-out and setting: the figure for `O=c1[nH]c(=O)n([C@H]2C[C@H](O)[C@@H](CO)O2)cc1Br` is 3.03%; for `CC(=O)Nc1cccc(O)c1` it is 4.08%; for `OC[C@H]1O[C@@](CO)(O[C@H]2O[C@H](CO)[C@@H](O)[C@H](O)[C@H]2O)[C@@H](O)[C@@H]1O` it is -8.68%.
Same read-out and setting: the figure for `CC(=O)Nc1ccccc1` is -4.04%; for `O=C(O)c1cc(O)c(O)c(O)c1` it is -5.71%; for `C=CCNC(N)=S` it is -0.0562%.
Consider `O=C(O)[C@H](O)[C@@H](O)[C@H](O)[C@H](O)CO`, for which the call was inactive.
Turning to `O=c1[nH]c(=O)n([C@H]2CCCO2)cc1F`, the “activation” value is -2.36%.
Same read-out and setting: the figure for `CC(c1cc2ccccc2s1)N(O)C(N)=O` (centres undefined) is 9.97%; for `CC1=CCC2CC1C2(C)C` (centres undefined) it is 3.45%.
The same measure, in the same setting: to `C#CCN(C)Cc1ccccc1` belongs -3.01% [at 20.6 µM]; to `OCCOCCOCCO`, 5.75%; to `CC(=O)OCC(=O)[C@@]12N=C(C)O[C@@H]1C[C@H]1[C@@H]3CCC4=CC(=O)C=C[C@]4(C)[C@H]3[C@@H](O)C[C@@]12C`, 3.93%.
